Results on 30 compounds are retold here after PubChem BioAssay (Tox21).

Values joined by “and” are separate entries in the source; they are usually repeats but may differ in a detail not shown here. Equal values may be shown once. Inconclusive results are not listed. Active and inactive are the calls of the source. Calls follow the shape of the dose curve; as a rule, active = well fitted curve in the direction sought with a large enough effect in the repeat runs; inconclusive = weak or mixed curves; inactive = no such curve, though single readings can be large; an effect the other way counts as inactive or inconclusive.

Assay [1] in a line: A CellTox Green Cytotoxicity Assay to monitor cytotoxicity in HEK293 cells - 8 hour (AID 1224884). Also: nearly all actives have a fitted effect of over 35% in size. The procedure, abridged:
(§1)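 Homogeneous no-lysis format: HEK293 cell suspension mixed with CellTox Green reagent, seeded, incubated 5 h at 37 C/5% CO2, then dosed by pintool with compound in DMSO.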

The nature of assay [2]: qHTS RealTime-Glo MT Cell Viability Assay in HepG2 cells - 16 hour (AID 1224885). Also: nearly all actives have a fitted effect of over 50% in size. The procedure, abridged: (§2)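 Luminescence read-out: viable HepG2 cells reduce a prosubstrate to a NanoLuc substrate, giving a signal proportional to live cell number. Reads taken at 0, 8, 16, 24, 32 and 40 h of compound exposure at 37 C.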
The nature of assay [3]: qHTS RealTime-Glo MT Cell Viability Assay in HEK293 cells - 24 hour (AID 1224886). Also: nearly all actives have a fitted effect of over 50% in size. Also: potency is read from the fitted curve at half-maximal effect. The procedure, abridged: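 Nonlytic real-time viability readout: viable cells convert prosubstrate to NanoLuc substrate, giving luminescence proportional to live cell number. HEK293, 600 cells/well, compound added after 5 h, continuous culture at 37 C.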
A short description of assay [4]: A CellTox Green Cytotoxicity Assay to monitor cytotoxicity in HEK293 cells - 16 hour (AID 1224888). Also: nearly all actives have a fitted effect of over 35% in size. The method in brief: as §1
The nature of assay [5]: qHTS RealTime-Glo MT Cell Viability Assay in HepG2 cells - 0 hour (AID 1224889). Also: nearly all actives have a fitted effect of over 50% in size. The procedure, abridged: as §2
Assay [6] is described as follows: A CellTox Green Cytotoxicity Assay to monitor cytotoxicity in HepG2 cells - 8 hour (AID 1224890). Also: nearly all actives have a fitted effect of over 45% in size. The procedure, abridged:
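Fluorescent DNA-binding dye, 600 HepG2 cells/well, 5 h preincubation then compound in DMSO; same plates read at 0–40 h, 37 C.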

The nature of assay [7]: qHTS assay to identify small molecule antagonists of the estrogen receptor alpha (ER-alpha) signaling pathway using the BG1 cell line in the presence of 0.1 nM 17-beta-estradiol - cell viability counter screen (AID 1259241). Also: nearly all actives have a fitted effect of over 40% in size. The procedure, abridged:
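In this screen, hormone-deprived VM7Luc4E2 cells were seeded at 4,000 per well, dosed with compound and 0.1 nM estradiol final, and incubated 22 hr at 37C and 5% CO2; fluorogenic live-cell protease signal reported viability.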

Assay [8] can be described thus: qHTS assay to identify small molecule antagonists of the androgen receptor (AR) signaling pathway using the MDA cell line in the presence of 0.5 nM R1881 - cell viability counter screen (AID 1259242). Also: nearly all actives have a fitted effect of over 45% in size. The procedure, abridged: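 Human breast carcinoma MDA-kb2 cells, cultured without CO2, receive compounds alongside 0.5 nM (final) R1881 agonist. After 16 hr at 37C, viability is taken as live-cell protease signal.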

Assay [9] is described as follows: qHTS RealTime-Glo MT Cell Viability Assay in HEK293 cells - 8 hour (AID 1224887). Also: top concentration of the series differs between compounds; nearly all actives have a fitted effect of over 50% in size. The procedure, abridged: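 Measured as luminescence from the same continuously cultured HEK293 wells at successive time points (0, 8, 16, 24, 32, 40 h) after compound addition. Reagent present from seeding; dosing at 5 h; incubation 37 C.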
Assay [10] addresses Androgen receptor (Homo sapiens) (UniProt P10275). Nature of the assay: qHTS assay to identify small molecule antagonists of the androgen receptor (AR) signaling pathway using the MDA cell line in the presence of 0.5 nM R1881 (AID 1259243). Also: nearly all actives have a fitted effect of over 50% in size. Also: potency is read from the fitted curve at half-maximal effect. The method in brief: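 Cells: MDA-kb2 (MMTV-luc). Stimulus: 0.5 nM R1881. Time: 16 hr, 37C, no CO2. Detection: ONE-Glo luminescence after 30 min at RT.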

Androgen receptor (Homo sapiens), sequence (P10275 whole entry, looked up): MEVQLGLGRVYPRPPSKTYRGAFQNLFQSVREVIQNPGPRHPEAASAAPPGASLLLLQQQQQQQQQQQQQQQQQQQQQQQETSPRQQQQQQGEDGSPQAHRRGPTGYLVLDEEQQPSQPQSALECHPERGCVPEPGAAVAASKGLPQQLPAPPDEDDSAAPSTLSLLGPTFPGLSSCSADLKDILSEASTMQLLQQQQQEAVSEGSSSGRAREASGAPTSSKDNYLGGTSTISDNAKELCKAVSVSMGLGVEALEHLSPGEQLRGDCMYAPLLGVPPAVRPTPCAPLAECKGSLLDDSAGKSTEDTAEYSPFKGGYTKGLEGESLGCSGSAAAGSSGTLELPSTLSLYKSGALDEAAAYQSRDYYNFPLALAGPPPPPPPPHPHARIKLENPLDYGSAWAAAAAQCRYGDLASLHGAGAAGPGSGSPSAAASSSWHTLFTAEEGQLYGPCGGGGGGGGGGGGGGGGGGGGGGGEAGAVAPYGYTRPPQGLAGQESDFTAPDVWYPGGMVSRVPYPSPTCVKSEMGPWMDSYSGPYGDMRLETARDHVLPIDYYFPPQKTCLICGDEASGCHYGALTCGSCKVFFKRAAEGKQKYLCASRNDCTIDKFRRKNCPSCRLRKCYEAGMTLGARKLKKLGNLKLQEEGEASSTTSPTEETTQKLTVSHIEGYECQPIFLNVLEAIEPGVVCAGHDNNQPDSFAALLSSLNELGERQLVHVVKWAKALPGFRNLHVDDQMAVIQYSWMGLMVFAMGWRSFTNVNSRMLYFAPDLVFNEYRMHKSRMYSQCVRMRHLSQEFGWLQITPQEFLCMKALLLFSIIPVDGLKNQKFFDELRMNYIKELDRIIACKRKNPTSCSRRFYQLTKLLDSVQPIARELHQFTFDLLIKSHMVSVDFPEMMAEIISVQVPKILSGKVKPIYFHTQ

As for `CC1=C(C)S(=O)(=O)CCS1(=O)=O`, the compound was classed as inactive in assay [1], in assay [2], in assay [4] and in [8]. The Potency entry in assay [3], in assay [5], in assay [6] and in [7] was “inactive” in each case.
As for `COc1ccc2cc([C@H](C)C(=O)O)ccc2c1`, the outcome in [1], in [2], in assay [4] and in assay [8] was inactive. The Potency result in [3], in assay [5], in assay [6] and in [7] was “inactive” throughout.
Take `OC[C@H]1O[C@@](CO)(O[C@H]2O[C@H](CO)[C@@H](O)[C@H](O)[C@H]2O)[C@@H](O)[C@@H]1O`: the compound was classed as inactive in assay [1], in assay [4] and in [8]. In addition, the Potency result in assay [6] and in assay [7] was “inactive” in each case.
As for `O=C(O)c1ccc(C(=O)O)cc1`, the result in assay [1], in assay [2], in assay [4] and in [8] was inactive. Besides, the Potency entry in assay [3], in [5], in assay [6] and in [7] was “inactive” throughout.
Regarding `C#CCN(C)Cc1ccccc1`, the call in assay [1], in [2], in assay [4] and in assay [8] was inactive. Moreover, the Potency entry in assay [3], in assay [5], in assay [6] and in assay [7] was “inactive” throughout.
Regarding `CN(C)CCCN`, the compound was classed as inactive in assay [1], in [2], in assay [4] and in assay [8]. The Potency entry in assay [3], in assay [5], in [6] and in assay [7] was “inactive” throughout.
Regarding `Nc1ccccc1[N+](=O)[O-]`, the outcome in [1], in assay [2], in assay [4] and in assay [8] was inactive. Further, the Potency entry in [3], in [5], in [6] and in assay [7] was “inactive” throughout.
Turning to `O=C(O)[C@H](O)[C@@H](O)[C@H](O)[C@H](O)CO`, the call in assay [2] and in assay [8] was inactive. Besides, the Potency entry in assay [3], in [9], in assay [5], in [6] and in assay [7] was “inactive” throughout.
Consider `COc1cc(Cc2cnc(N)nc2N)cc(OC)c1OC`, for which the result in [1], in assay [2], in assay [4] and in assay [8] was inactive. In addition, the Potency entry in assay [3], in assay [5], in assay [6] and in [7] was “inactive” each time.
As to `O=C(O)CC(C(=O)O)C(CC(=O)O)C(=O)O` (configuration not stated), the compound was classed as inactive in [1], in assay [2], in assay [4] and in [8]. Besides, the Potency result in assay [3], in assay [5], in [6] and in assay [7] was “inactive” in each case.
As for `CN(C)CCC(c1ccc(Cl)cc1)c1ccccn1` (configuration not stated), the outcome in assay [1], in assay [2], in assay [4] and in assay [8] was inactive. Besides, the Potency entry in [3], in [5], in assay [6] and in assay [7] was “inactive” in each case.
In the case of `CC[C@H](C)C(=O)O[C@H]1C[C@@H](C)C=C2C=C[C@H](C)[C@H](CC[C@@H]3C[C@@H](O)CC(=O)O3)[C@H]21`, the compound was classed as inactive in assay [1], in assay [2], in assay [4] and in assay [8]. In addition, the Potency result in assay [3], in assay [5], in [6] and in assay [7] was “inactive” each time.
Regarding `CC(=O)CC(=O)Nc1ccccc1`, the result in [1], in assay [2], in assay [4] and in assay [8] was inactive. Further, the Potency result in assay [3], in assay [5], in assay [6] and in [7] was “inactive” each time.
For `C=C(C)C(=O)Nc1ccc(Cl)c(Cl)c1`, the result in assay [1], in assay [2], in [4] and in assay [8] was inactive. The Potency in [3] was 19.7 µM (active) and 21.8 µM (active). The Potency entry in [5], in assay [6] and in assay [7] was “inactive” throughout.
As to `O=C(OCCOCCOC(=O)c1ccccc1)c1ccccc1`, the compound was classed as inactive in assay [1], in assay [2], in assay [4] and in assay [8]. In addition, the Potency result in assay [5], in assay [6] and in assay [7] was “inactive” throughout.
Take `CCc1ccc(CCOc2ccc(CC3SC(=O)NC3=O)cc2)nc1` (configuration not stated): the result in [1], in assay [2], in [4] and in assay [8] was inactive. The Potency result in assay [3], in assay [5], in assay [6] and in assay [7] was “inactive” in each case.
Turning to `O=C(O)c1cc(C(=O)O)cc(S(=O)(=O)O)c1`, the compound was called inactive in assay [1], in assay [2], in assay [4] and in assay [8]. The Potency result in assay [3], in assay [5], in assay [6] and in [7] was “inactive” each time.
Turning to `O=P(OC(CCl)CCl)(OC(CCl)CCl)OC(CCl)CCl`, the call in [1], in [2], in [4] and in [8] was inactive. In addition, the Potency in assay [3] is 24.4 µM (active). The Potency entry in assay [5], in assay [6] and in assay [7] was “inactive” each time.
`CC(C)(N)CO`: the compound was called inactive in [1], in assay [2], in assay [4] and in assay [8]. The Potency entry in assay [3], in assay [5], in [6] and in [7] was “inactive” each time.
As to `CC1=CC(=O)NS(=O)(=O)O1`, the call in [1], in assay [2], in assay [4] and in assay [8] was inactive. Besides, the Potency result in [3], in assay [5], in [6] and in assay [7] was “inactive” in each case.
For `O=C(O)c1cc(=O)c2c(OCC(O)COc3cccc4oc(C(=O)O)cc(=O)c34)cccc2o1`, the call in assay [1], in assay [2], in assay [4] and in assay [8] was inactive. Moreover, the Potency entry in [3], in assay [5], in assay [6] and in assay [7] was “inactive” in each case.
On to `C=CCOC(=O)c1ccccc1C(=O)OCC=C`, for which the compound was called inactive in [1], in assay [2], in [4] and in assay [8]. The Potency result in [3], in assay [5], in assay [6] and in [7] was “inactive” each time.
Regarding `CCCCN(CCCC)CCCC`, the compound was classed as inactive in assay [1], in assay [2], in assay [4] and in assay [8]. Moreover, the Potency result in assay [3], in [5], in assay [6] and in [7] was “inactive” in each case.
On to `CC1CCC(C(C)C)C(O)C1` (configuration not stated), for which the outcome in [1], in assay [2], in assay [4] and in assay [8] was inactive. Also, the Potency result in [3], in [5], in [6], in assay [7] and in assay [10] was “inactive” in each case.
On to `O=S(=O)(O)c1ccc2ccccc2c1`, for which the call in assay [1], in [2], in [4] and in [8] was inactive. Also, the Potency result in assay [3], in assay [5], in assay [6] and in [7] was “inactive” in each case.
As to `CC(O)COCC(C)O` (configuration not stated), the outcome in assay [1], in assay [2], in [4] and in assay [8] was inactive. Besides, the Potency entry in [3], in assay [5], in assay [6] and in assay [7] was “inactive” each time.
`c1ccc2scnc2c1`: the compound was called inactive in assay [1], in assay [2], in [4] and in assay [8]. Also, the Potency entry in [3], in assay [5], in [6] and in assay [7] was “inactive” in each case.
For the compound `CC(C)(C)[C@@H](O)[C@@H](Cc1ccc(Cl)cc1)n1cncn1`, the compound was called inactive in assay [1], in [2], in assay [4] and in [8]. The Potency result in assay [9], in [5], in assay [6] and in [7] was “inactive” throughout.
For the compound `c1ccc2c(c1)ccc1ccccc12`, the compound was called inactive in assay [1], in [2], in [4] and in [8]. For the same compound, the Potency entry in [3], in [5], in assay [6] and in [7] was “inactive” in each case. Besides, the Potency in assay [10] is 17.2 µM (active).
For `C=CCNC(N)=S`, the compound was classed as inactive in assay [1], in [2], in assay [4] and in [8]. The Potency entry in assay [3], in [5], in [6] and in [7] was “inactive” each time.
